Whole data set: some 18,000 sequences, median “log2 normalized intensity” near 0.39, cut for the highest 2% near 6.6. What follows is part of a selection rich in the highest values, with near analogues and random picks from the rest.

The target of the test is T1, HNF4alpha2 (COS-7 nuclear extract) (Homo sapiens, UniProt P41235 1-474).
T1 sequence: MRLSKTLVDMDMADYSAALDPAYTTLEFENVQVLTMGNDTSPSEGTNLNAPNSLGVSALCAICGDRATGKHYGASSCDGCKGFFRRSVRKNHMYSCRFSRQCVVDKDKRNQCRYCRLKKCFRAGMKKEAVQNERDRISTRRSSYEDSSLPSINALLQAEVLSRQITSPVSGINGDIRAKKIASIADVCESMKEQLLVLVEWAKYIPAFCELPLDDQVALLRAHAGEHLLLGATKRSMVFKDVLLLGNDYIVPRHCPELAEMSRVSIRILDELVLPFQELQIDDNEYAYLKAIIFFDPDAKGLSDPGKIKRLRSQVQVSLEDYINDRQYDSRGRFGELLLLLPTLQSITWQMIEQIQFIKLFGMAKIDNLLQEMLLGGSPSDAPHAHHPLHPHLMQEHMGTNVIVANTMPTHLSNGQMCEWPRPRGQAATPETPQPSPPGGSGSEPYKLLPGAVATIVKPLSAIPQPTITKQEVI
The test is described as follows: protein-binding microarray; COS-7 nuclear extract on double-stranded Agilent 4x180k PBM; binding buffer, salt, pH and temperature not given in the material; high values mean tight binding. Particulars: chain copies: 2; label: 3' end of strand 1 on the slide; dsDNA, one strand shown. The gist of the method:
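COS-7 cells were transiently transfected by CaPO4 with an expression vector for a human HNF4α isoform, and nuclear extracts were prepared from them. The extracts were applied to a custom Agilent SurePrint G3 4x180k array of double-stranded ~60-nt oligonucleotides, with ~44,000 test sequences spotted in quadruplicate. An Agilent G2565CA scanner imaged bound HNF4α at 2-µm resolution. Binding signal is the background-corrected, normalized gProcessedSignal from Agilent software.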
For the sequence “CTGCTTGATAGCCATCTGGTGGACTTTGCTGCCTAGGGAGATTAGAGTATCGGTCGA”, the binding signal was found to be 5.26 log2 normalized intensity.

As for “GGATCCCATTCATGTGGGTCAACAGACAAAGCCTAGGGAGATTAGAGTATCGGTCGA”, the binding signal is 0.575 log2 normalized intensity.

“GATCCAAAAGACCCAGGTGTGTTGCAACTTGCCTAGGGAGATTAGAGTATCGGTCGA”: the binding signal was determined as 0.84 log2 normalized intensity.

On to “TCAGCACTGAGAGATTACATTTGACTGAGGGCCTAGGGAGATTAGAGTATCGGTCGA”, for which the binding signal came out at -0.895 log2 normalized intensity.

In the case of “GGGTCCTGGCAGCACCTGAAGAATTTGGACGCCTAGGGAGATTAGAGTATCGGTCGA”, the binding signal worked out at 1.23 log2 normalized intensity.

Regarding “AGCAATACATTGAACTTTGAACACCTCTTCGCCTAGGGAGATTAGAGTATCGGTCGA”, the binding signal was 5.41 log2 normalized intensity.

“TTGTGAGTCCAAAGGTCAGCCGGGGAAGGTGCCTAGGGAGATTAGAGTATCGGTCGA”: the binding signal amounted to 6.71 log2 normalized intensity.

In the case of “CCCCATGATGATAGCAAACACGATTGGATGGCCTAGGGAGATTAGAGTATCGGTCGA”, the binding signal was 0.412 log2 normalized intensity.

As to “ATGAACTTTGACCCACCTACATTGATATTCGCCTAGGGAGATTAGAGTATCGGTCGA”, the binding signal is 4.81 log2 normalized intensity.

Regarding “TATGACCTTTGCTTTTCAAGATTTTACCTAGCCTAGGGAGATTAGAGTATCGGTCGA”, the binding signal was 2.14 log2 normalized intensity.

Take “GAATCACTCACTGACCTCTTTTGGATTTTTGCCTAGGGAGATTAGAGTATCGGTCGA”: the binding signal stood at 1.73 log2 normalized intensity.

Consider “TTGTCAGTGCCCTATACAGACCTTTGTATAGCCTAGGGAGATTAGAGTATCGGTCGA”, for which the binding signal came out at 2.96 log2 normalized intensity.

Turning to “TTGAAAGGGACTTAGAATCGAATTGTGAAAGCCTAGGGAGATTAGAGTATCGGTCGA”, the binding signal came to -0.196 log2 normalized intensity.

For the sequence “TCAGGAGTGATGCCAGAAGATTAGTGATGGGCCTAGGGAGATTAGAGTATCGGTCGA”, the binding signal came to -0.625 log2 normalized intensity.

Consider “ATACCCATTCACATGACCTTTGTCCGTTCCGCCTAGGGAGATTAGAGTATCGGTCGA”, for which the binding signal stood at 7.01 log2 normalized intensity.

“CCCCCAGTGGAATGTGCCCTTTGACCTCTCGCCTAGGGAGATTAGAGTATCGGTCGA”: the binding signal came to 9.72 log2 normalized intensity.

Take “CGGGTGAAGGTTAAATAGCTCATTAAGCTTGCCTAGGGAGATTAGAGTATCGGTCGA”: the binding signal stood at -0.974 log2 normalized intensity.

“CTATCTCAGATAGCTTTAGCCGGACTTTGTGCCTAGGGAGATTAGAGTATCGGTCGA”: the binding signal is 5.18 log2 normalized intensity.

In the case of “AGGAGGAGGTTCCTGGAACTCTGACCTTTGGCCTAGGGAGATTAGAGTATCGGTCGA”, the binding signal was 5.97 log2 normalized intensity.

Turning to “TGCTCAGGGAGAAGCAAATATGTGTCCTCTGCCTAGGGAGATTAGAGTATCGGTCGA”, the binding signal amounted to 0.314 log2 normalized intensity.

“AGCATTTTTGTATGCATAAGGCCTTGGACCGCCTAGGGAGATTAGAGTATCGGTCGA”: the binding signal was 3.11 log2 normalized intensity.

In the case of “TTGATATTTATCAAGATGAACTTTGACCCAGCCTAGGGAGATTAGAGTATCGGTCGA”, the binding signal was found to be 10.8 log2 normalized intensity.

Turning to “CCCCTTCTTAACATCAGAAGTTGGACTTTGGCCTAGGGAGATTAGAGTATCGGTCGA”, the binding signal was determined as 7.59 log2 normalized intensity.

As for “ATGTCTCCAGAAACCAACCTTTGATCATTCGCCTAGGGAGATTAGAGTATCGGTCGA”, the binding signal is 4.87 log2 normalized intensity.

In the case of “TGGTGGGGAATGCTAGGACTCATTCTCCCCGCCTAGGGAGATTAGAGTATCGGTCGA”, the binding signal worked out at 0.442 log2 normalized intensity.

Regarding “CAGTAACTGTCATGGATGACCTCTTTTAGTGCCTAGGGAGATTAGAGTATCGGTCGA”, the binding signal stood at 3.08 log2 normalized intensity.

For “TTCAGCCATTTTATGACCATGAGGTGACGGGCCTAGGGAGATTAGAGTATCGGTCGA”, the binding signal stood at 1.6 log2 normalized intensity.

Turning to “CCACATTCTGAGACTAAAGAGTACACAAAGGCCTAGGGAGATTAGAGTATCGGTCGA”, the binding signal came out at -0.922 log2 normalized intensity.

With “ACTGCATTCCCTTTCTCCTCCCCTCCCCTCGCCTAGGGAGATTAGAGTATCGGTCGA”, the binding signal was 4.31 log2 normalized intensity.

For “GTAGGGCCAATCTCTGGCATGTATTTATCAGCCTAGGGAGATTAGAGTATCGGTCGA”, the binding signal was found to be 0.384 log2 normalized intensity.

Consider “AGGCTGAAGGGAAGCTCTGGGAGTGCCCTTGCCTAGGGAGATTAGAGTATCGGTCGA”, for which the binding signal came out at 1.93 log2 normalized intensity.

With “AGCTTCTCTTTCTAGGTCACCACCTTTTTTGCCTAGGGAGATTAGAGTATCGGTCGA”, the binding signal stood at 1.37 log2 normalized intensity.

Consider “CAGAAAAATGGAGCAGCTCTGTATTGAGATGCCTAGGGAGATTAGAGTATCGGTCGA”, for which the binding signal is -0.99 log2 normalized intensity.

For the sequence “GAAGATCGCAGACTTTGGACTCTGCAAGGAGCCTAGGGAGATTAGAGTATCGGTCGA”, the binding signal came out at 5.8 log2 normalized intensity.

“GTGACCTTTGACCTCTGGCCTTTGCAGTTAGCCTAGGGAGATTAGAGTATCGGTCGA”: the binding signal worked out at 8.21 log2 normalized intensity.

As to “GAGGTTCCTGGAACTCTGACCTTTGCCCCCGCCTAGGGAGATTAGAGTATCGGTCGA”, the binding signal worked out at 10.5 log2 normalized intensity.

For the sequence “CCCCTCCCTCCGCAACCTTTACTCCTTGTGGCCTAGGGAGATTAGAGTATCGGTCGA”, the binding signal was 3.68 log2 normalized intensity.

“GGTGTAAGCTCTGGAGTCCAAAGGTCAGCAGCCTAGGGAGATTAGAGTATCGGTCGA”: the binding signal worked out at 8.34 log2 normalized intensity.

In the case of “CTTATCTACTTTAAGATTTGACCCTTGGCCGCCTAGGGAGATTAGAGTATCGGTCGA”, the binding signal was 7.08 log2 normalized intensity.

With “CACACACACACACACACCCCACACACCAAAGCCTAGGGAGATTAGAGTATCGGTCGA”, the binding signal was 3.12 log2 normalized intensity.

For “CACTGCACCTGCCTGAACAAGTCCAGTGACGCCTAGGGAGATTAGAGTATCGGTCGA”, the binding signal was -0.89 log2 normalized intensity.

For “CTTTTGGTATGCAAGGCATGGTGCTTCGCAGCCTAGGGAGATTAGAGTATCGGTCGA”, the binding signal is 1.26 log2 normalized intensity.

For “TATTCCAGGCACAAGAATGGTCATTCTCTGGCCTAGGGAGATTAGAGTATCGGTCGA”, the binding signal is -0.977 log2 normalized intensity.

Regarding “TCCCTATGTTGTCCCTGCCCTTTGTCCAGGGCCTAGGGAGATTAGAGTATCGGTCGA”, the binding signal was found to be 3.89 log2 normalized intensity.

Consider “TCTTCCTTTCTATCAGCTCTCCGTGGACTTGCCTAGGGAGATTAGAGTATCGGTCGA”, for which the binding signal worked out at 3.08 log2 normalized intensity.

“CTTTGTATAAGCCGTGCAAAGTTCATCCCTGCCTAGGGAGATTAGAGTATCGGTCGA”: the binding signal was 3.24 log2 normalized intensity.

Regarding “CACTGGGGTCATGGAGCTGGAGGGCAAAGGGCCTAGGGAGATTAGAGTATCGGTCGA”, the binding signal amounted to 3.25 log2 normalized intensity.

Consider “CCTTTGGACTGTCCTTTGCTAGATTCTTTCGCCTAGGGAGATTAGAGTATCGGTCGA”, for which the binding signal came out at 2.01 log2 normalized intensity.

“CGAGTCAAGGGTCAATCCTCTCTTTGGAATGCCTAGGGAGATTAGAGTATCGGTCGA”: the binding signal came out at 2.31 log2 normalized intensity.

Consider “CTCTTTAGGCTGGACTCTGACCCATTCCTTGCCTAGGGAGATTAGAGTATCGGTCGA”, for which the binding signal came out at 5.23 log2 normalized intensity.

With “TCCCACTAGGTGGCGCTGTTGACCTTGAAAGCCTAGGGAGATTAGAGTATCGGTCGA”, the binding signal was 3.09 log2 normalized intensity.

Consider “AAGTATCTCGGTCAAACCTTTGACCCTTTAGCCTAGGGAGATTAGAGTATCGGTCGA”, for which the binding signal worked out at 6.7 log2 normalized intensity.

Take “GATGACATCATCTGTTTGTACGCGTCGAACGCCTAGGGAGATTAGAGTATCGGTCGA”: the binding signal is -0.199 log2 normalized intensity.

“AAGAGTCAAAGGGCAAAGGAATAAAATAGCGCCTAGGGAGATTAGAGTATCGGTCGA”: the binding signal turned out to be -0.272 log2 normalized intensity.

Regarding “ACAGCTAGTCTAGACTTTGCTTTCTTGGAGGCCTAGGGAGATTAGAGTATCGGTCGA”, the binding signal came to 1.24 log2 normalized intensity.

As to “AAAGCCTAGGCTCCAGGGCACTGCCCTTTGGCCTAGGGAGATTAGAGTATCGGTCGA”, the binding signal worked out at 3 log2 normalized intensity.

For “AGTTTGGTGGACTTTGGCCGTGAAGCCGTCGCCTAGGGAGATTAGAGTATCGGTCGA”, the binding signal was 6.2 log2 normalized intensity.

As to “TCAAATATTTGGATAATGTGCCCTTTGTACGCCTAGGGAGATTAGAGTATCGGTCGA”, the binding signal was 6.6 log2 normalized intensity.

Consider “TTACAACGCTGTTGTCTGTGACTGGGGTCAGCCTAGGGAGATTAGAGTATCGGTCGA”, for which the binding signal amounted to 3.66 log2 normalized intensity.
